Measured values published in ChEMBL document CHEMBL1157539, “Thousands of chemical starting points for antimalarial lead identification” (Nature, 2010).

System: Plasmodium falciparum
Assay: GSK_TCMDC: Inhibition of Plasmodium falciparum Dd2 in whole red blood cells, using parasite LDH activity as an index of growth. Test compounds present at 2uM
Assay type: functional

| Compound | Inhibition [%] |
| --- | --- |
| CC(C)CNCc1cccc(-c2ccc(CN(CCCN3CCN(C)CC3)C(=O)CCC3CCCC3)cc2)c1.O=C(O)C(F)(F)F | 89 |
| Cn1nc(-c2cccc(CNCCc3cccs3)c2)c2cnc(NC3CCCC3)nc21 | 0 |
| COc1ccc2nccc([C@@H](O)CN3CCC(NCc4ccc5c(c4)NC(=O)CO5)CC3)c2c1.Cl | 6 |
| CCN(CC)CCN(Cc1ccc(-c2ccc(Cl)s2)cc1)C(=O)Cn1c(CCc2cccc(F)c2F)nc(=O)c2ccccc21.O=C(O)C(O)C(O)C(=O)O | 27 |
| CC(C)c1ccc2c(c1)c(SC(C)(C)C)c(CC(C)(C)C#N)n2Cc1ccc(Cl)cc1 | 95 |
| Cl.N#Cc1ccc2c(c1)CCN(CCC1CCC(NC(=O)/C=C/c3cc(Br)cs3)CC1)CC2 (stereo not drawn) | 1 |
| O=C(Nc1cccc(CN2CCN(C(=O)c3cccc(Cl)c3)CC2)c1)c1cccs1.O=C(O)C(F)(F)F | 94 |
| CC(C)COc1ccc(Cl)cc1Cc1ccc(-c2nc3ccc(Cl)cc3[nH]2)o1 | 96 |
| Cl.O=c1ccc2ncc(Cl)c3c2n1CC3CN1CCC(NCc2cc3c(cn2)OCCO3)CC1 (stereo not drawn) | 29 |
| O=C(Nc1cccc(-c2ccc(-c3nc4ccccc4[nH]3)cc2)c1)c1cccnc1 | 1 |
| CC(C)c1sc(N2CCN(C)CC2)nc1C(=O)Nc1cccc2c1CCCC2.O=C(O)C(F)(F)F | 50 |
| NC(=O)c1cccc(C(=O)Nc2cccc(-c3cccc(-c4nc5cc(F)ccc5[nH]4)c3)c2)c1 | 73 |
| CCn1c(-c2nonc2N)nc2cnc(Oc3cccc(NC(=O)c4ccc(OCCN5CCCC5)cc4)c3)cc21 | 1 |
| COc1cccc2sc(N3CCN(C(=O)c4ccc([N+](=O)[O-])o4)CC3)nc12 | 67 |
| O=C(O)C(F)(F)F.c1ccc2c(c1)CN(Cc1cc3ccccc3[nH]1)CC1(CCN(Cc3c[nH]c4cnccc34)CC1)O2 | 62 |
| COC(=O)C(C)NCC(=O)c1ccccc1.Cl (stereo not drawn) | 23 |
| O=C(NC1CCN(Cc2ccccc2)CC1)c1ccc(-c2nc3cc(Cl)c(Cl)cc3[nH]2)c(F)c1 | 83 |

| Compound | Inhibition [%] |
| --- | --- |
| O=C(NCCN1CCCCC1)c1cc2cc(-c3ccccc3)ccc2n1S(=O)(=O)c1ccccc1 | 0 |
| CC(C)(C)c1ccc(CN2CCC(NC(=O)c3ccc(-c4cccc(Cl)c4)s3)CC2)cc1.O=C(O)C(F)(F)F | 47 |
| O=C(C=Cc1ccc(Cl)c(Cl)c1)NCCCCCN1CCC(CCNC(=O)c2sc3ccccc3c2Cl)CC1 | 6 |
| CC(C)(C)c1ccc(C(=O)Nc2ccc3nc4c(c(N)c3c2)CCCC4)cc1.Cl | 99 |
| COc1ccc(N2CCN(CCCCNC(=O)c3ccc(NC(=O)c4ccc(OC(F)(F)F)cc4)cc3)CC2)c(OC)c1 | 90 |
| COc1cc(OC)cc(-c2nn(-c3ccc([N+](=O)[O-])cc3Cl)c(=S)n2Cc2ccco2)c1 | 100 |
| CCCCCCn1c(Sc2ccc(C#N)c([N+](=O)[O-])c2)nnc1-c1cccs1 | 60 |
| Cc1cc(C(=O)Nc2ccc3c(c2)CCN3C2CCN(Cc3ccc(F)cc3Cl)C2)no1 (stereo not drawn) | 96 |
| C[C@@H]1CC[C@H](NC(=O)[C@H](CC2CCCC2)NC(=O)N2CCNCC2)C(=O)CN1S(=O)(=O)c1ccccn1.O=C(O)C(F)(F)F | 19 |
| COc1cccc(CNC(=O)c2cc(CNCc3ccccc3)ccc2-c2cccc(CNCc3ccc(-c4ccccc4)cc3)c2)c1.O=C(O)C(F)(F)F | 15 |
| O=C(O)C(F)(F)F.O=S(=O)(NCCN1CCCC1)c1cccc(-c2ccc(CNCc3ccc(F)cc3)cc2)c1 | 41 |
| Cc1cc(=O)c(-c2ccc(Oc3cccc(Cl)c3)cc2)c(C)[nH]1 | 89 |
| Cc1ccc(NC(=O)c2nc(N3CCN(c4ccncc4)CC3)ccc2Cl)cc1F.O=C(O)C(F)(F)F | 57 |
| COc1ccc2c(c1)OC(C)(C)CC2=NOS(=O)(=O)c1ccc(C)cc1 | 12 |
| Cc1cc(Cl)ccc1OC(C)C(=O)N1CCc2ccccc21 (stereo not drawn) | 78 |
| NC(=O)C1CCN(Cc2ccc(-c3ccc(-c4nc5cc(C(F)(F)F)ccc5[nH]4)s3)cc2)CC1.O=C(O)C(F)(F)F | 91 |
